Assay results as given in the supplement of paper PMC13380429.

Test system: Vero E6 infected with SARS-CoV-2
Assay: inhibition of SARS-CoV-2 cytopathic effect; higher = more antiviral protection, active = above 15
Conditions: 48 h

Measured: inhibition of SARS-CoV-2 cytopathic effect

NC(=O)CCCCC1CCSS1 (stereo not given) [lipoamide]
inactive: 1 nM 1.2% | 8.33 nM 1.81% | 100 nM -0.52% | 833.33 nM -3.3% | 10000 nM 3.78%

FC(F)(F)c1cccc(-c2noc(-c3cc(-c4ccccc4)c(C(F)(F)F)s3)n2)c1
inactive: 1 nM 1.19% | 8.33 nM 0.95% | 100 nM -0.54% | 833.33 nM 1.01% | 10000 nM 1.68%

Fc1ccc(-c2c3cccc(C(F)(F)F)c3nn2Cc2ccc(F)cc2Cl)cc1
inactive: 1 nM -0.96% | 8.33 nM -3.42% | 100 nM 2.69% | 833.33 nM -1.23% | 10000 nM 2.25%

CC[C@H](C)[C@@H]([C@@H](CC(=O)N1CCC[C@H]1[C@H](OC)[C@@H](C)C(=O)N[C@@H](Cc1ccccc1)c1nccs1)OC)N(C)C(=O)[C@@H](NC(=O)[C@H](C(C)C)N(C)C)C(C)C [dolastatin-10]
inactive: 1 nM -1.47% | 8.33 nM 0.79% | 100 nM -2.31% | 833.33 nM -3% | 10000 nM 0.49%

CC(C(=O)O)c1ccc2c(c1)Cc1cccnc1O2 (stereo not given) [pranoprofen]
inactive: 1 nM -0.06% | 8.33 nM 4.49% | 100 nM 2.65% | 833.33 nM 1.95% | 10000 nM -1.17%

COc1cccc(OC)c1OCCNC[C@H]1COc2ccccc2O1
inactive: 1 nM -0.3% | 8.33 nM 0.6% | 100 nM 0.45% | 833.33 nM 0% | 10000 nM 0.85%

CCOc1ccc(NC(C)=O)cc1 [phenacetin]
inactive: 1 nM 0.72% | 8.33 nM -3.1% | 100 nM 1.64% | 833.33 nM 0.87% | 10000 nM 0.81%

CN(C)CC[C@H](CSc1ccccc1)Nc1ccc(S(=O)(=O)NC(=O)c2ccc(N3CCN(Cc4ccccc4-c4ccc(Cl)cc4)CC3)cc2)cc1[N+](=O)[O-]
inactive: 1 nM -0.41% | 8.33 nM -0.39% | 100 nM -6.74% | 833.33 nM -16.3% | 10000 nM -20.2%

NCCCC[C@@H]1NC(=O)[C@@H](Cc2c[nH]c3ccccc23)NC(=O)[C@H](c2ccccc2)NC(=O)[C@@H]2C[C@@H](OC(=O)NCCN)CN2C(=O)[C@H](Cc2ccccc2)NC(=O)[C@H](Cc2ccc(OCc3ccccc3)cc2)NC1=O [pasireotide]
inactive: 1 nM -6.41% | 8.33 nM -8.12% | 100 nM -5.04% | 833.33 nM -4.91% | 10000 nM -5.41%

Cc1oc(-c2ccccc2)nc1CCC(=O)c1ccc(CC2SC(=O)NC2=O)cc1 (stereo not given) [darglitazone]
inactive: 1 nM 2.44% | 8.33 nM 3.08% | 100 nM -5.6% | 833.33 nM -5.76% | 10000 nM -1.67%

Clc1ccc(C2=CCC[C@H]3CC[C@@H]2N3)cn1
inactive: 1 nM -2.02% | 8.33 nM 2.33% | 100 nM -0.54% | 833.33 nM 0.15% | 10000 nM -1.94%

COc1ccccc1N1CCN(CCN2C(=O)c3ccccc3C(C)(C)C2=O)CC1
inactive: 1 nM 0.16% | 8.33 nM -2.9% | 100 nM 2.69% | 833.33 nM -0.3% | 10000 nM 0.21%

CCOC(=O)c1ccc(N(C)c2csc(-c3ccccc3)n2)cc1 [neuropathiazol]
inactive: 1 nM -0.18% | 8.33 nM 1.78% | 100 nM 0.85% | 833.33 nM 2.12% | 10000 nM 2.67%

Cc1nc2cnc3ccc(C#Cc4cccnc4)cc3c2n1-c1ccc(C(C)(C)C#N)cc1
inactive: 1 nM -1.65% | 8.33 nM 8.23% | 100 nM -1.48% | 833.33 nM -1.07% | 10000 nM -1.26%

CCCc1c2oc(C(=O)O)cc(=O)c2cc2c(=O)cc(C(=O)O)n(CC)c12 [nedocromil]
inactive: 1 nM 2.42% | 8.33 nM 1.24% | 100 nM 0.71% | 833.33 nM 1.06% | 10000 nM 0.79%

CNC(=N)NCCC[C@H](N)C(=O)O [targinine]
inactive: 1 nM -1.27% | 8.33 nM 4.65% | 100 nM 8.19% | 833.33 nM 0.16% | 10000 nM 3.97%

CN(C)C(=O)Oc1cccc([N+](C)(C)C)c1 [neostigmine]
inactive: 1 nM 1.41% | 8.33 nM 0.51% | 100 nM 0.73% | 833.33 nM -1.4% | 10000 nM -0.84%

NCCc1ccc(O)c(O)c1 [dopamine]
inactive: 1 nM -0.56% | 8.33 nM 0.74% | 100 nM -0.35% | 833.33 nM 0.38% | 10000 nM 0.14%
